Compound activity as filed in PubChem.
FadD28 FP inh: M. tuberculosis FadD28 bisubstrate binding inhibition. FadD28 bisubstrate probe binding, fluorescence polarization. inhibition, % at 12.5 µM. actives 0.22% (n = 360,000). AID 588549; in the data active = inhibition above about 8.5%, passing the limit was not always enough
BioA inh-1: blocks M. tuberculosis BioA enzyme activity. purified M. tuberculosis BioA enzyme, plate reader. inhibition, % at 9.99 µM. actives 0.096% (n = 360,000); in the data active = inhibition above about 40%
TcdB inh: blocks C. difficile toxin B glycohydrolase activity; P18177; TcdB glycohydrolase enzymatic assay, plate reader; inhibition, % at 9.99 µM; actives 0.24% (n = 350,000); in the data active = inhibition above about 10%
Vc quorum ag-1: quorum light induction in luxS cqsA deficient V. cholerae; AID 588436; V. cholerae BH1578 lux reporter, luminescence, 6 h; actives 0.16% (n = 350,000); activation, % at 18.7 µM; in the data active = activation mostly above about 9.7%, no sharp cut-off
Vc quorum ag-2: inducers of V. cholerae quorum light production without autoinducers; shares compounds with Vc quorum ag-1; V. cholerae BH1578 lux reporter, luminescence, 6 h; activation, % at 50 µM; 620 tested, under 10 active; AID 602243
HeLa 24h tox: cytotoxicity in HeLa cells at 24 hours; activity change, negative = cytotoxicity, % at 35 µM; 25 tested, under 10 active; shares compounds with Vc quorum ag-1; HeLa viability, CellTiter-Glo ATP luminescence;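 active = signal drop with fitted half-maximal concentration at or below twice the highest valid dose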
BioA inh-2: inhibitors of Mycobacterium tuberculosis BioA enzyme; max activity, %; AID 651679; shares compounds with BioA inh-1; 310 tested, under 10 active; purified BioA enzyme, plate reader, dose response;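 also: top concentration of the dilution series was 10 µM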
HepG2 cytotox: kills HepG2 cells | AID 651898 | max activity, % | shares compounds with BioA inh-1 | HepG2 cytotoxicity, plate reader | 310 tested, under 10 active
NIH3T3 tox 5: NIH3T3 viability loss | activity change, negative = cytotoxicity, % at 26 µM | shares compounds with BioA inh-1 | NIH3T3 cytotoxicity, plate reader | 310 tested, under 10 active
Hits are given with their value; – = inactive; · = no result given; + = active, no number. In the library only some 0.54% were active in any assay of this set; here they are far more common. Unless noted, no rule for the calls is given here.

SMILES	FadD28 FP inh	BioA inh-1	TcdB inh	Vc quorum ag-1	Vc quorum ag-2	others
COc1ccc(N2CC(C(=O)Nc3cc(C(F)(F)F)ccc3N3CCCC3)CC2=O)c(OC)c1 (configuration not stated)	–	–	–	–	–
O=C(COC(=O)/C=C/c1ccccc1)NC1CCCCC1	–	–	–	–	·
Cc1ccc(C)c(CN2C(=O)COc3ccccc32)c1	–	–	–	–	·
O=C(OCc1cc(=O)n2ccsc2n1)c1ccc(OC(F)F)cc1	–	–	–	–	–
COc1cccc(-c2nc(OC(C)C)c3ccccc3n2)c1	–	–	·	25.0	–
CC(=O)c1cc2c(cc1NS(=O)(=O)c1ccccc1)OCO2	–	–	·	–	–
NC1=NC[C@@H](CC2CCCCC2)N1CCc1cc(C(F)(F)F)cc(C(F)(F)F)c1	–	–	·	–	·
C[C@@H]1CCCCO[C@H](CN(C)S(=O)(=O)c2cccs2)[C@H](C)CN([C@H](C)CO)C(=O)c2cc(NC(=O)Nc3ccccc3)ccc2O1	·	–	–	·	·
CN1CCN(C(=O)CCCN2C(=O)/C(=C/c3ccccc3)SC2=S)CC1	–	–	–	–	·
COC(=O)C1(N2C(=O)O[C@@H](Cc3ccccc3)[C@H]2/C=C/C2CC2)CCCC1	·	·	–	·	·
O=C(Nc1ccccc1Br)C1CC(=O)N(c2ccc3c4c(cccc24)CC3)C1 (configuration not stated)	–	·	–	–	·
Cc1noc(C)c1S(=O)(=O)N(C)C[C@@H]1Oc2ccc(NC(=O)Nc3ccc(C(F)(F)F)cc3)cc2CC(=O)N([C@H](C)CO)C[C@@H]1C	·	–	·	·	·
Cn1c(=O)c2c(nc(SCCN3CCOCC3)n2Cc2cccc3ccccc23)n(C)c1=O	–	–	·	–	–
CC(=O)c1cc2c(cc1NS(=O)(=O)c1cccc(C(=O)O)c1)OCO2	–	–	–	–	·
CCc1sc(N(C(=O)Cc2ccccc2)c2cccc(F)c2)nc1-c1ccc(C)cc1	–	–	·	–	–
Cc1ccc(S(=O)(=O)NCc2cccnc2)cc1C(=O)NC1CCCCC1	–	–	–	–	–
Cc1noc(C)c1NC(=O)N(C)C[C@H]1Oc2c(NS(=O)(=O)c3ccc(Cl)cc3)cccc2C(=O)N([C@@H](C)CO)C[C@H]1C	·	–	–	·	·
COC(=O)C(C)N(c1ccc(C)cc1)S(=O)(=O)c1c(C)[nH]c(=O)[nH]c1=O (configuration not stated)	–	–	–	111	–
C[C@@H]1CN([C@H](C)CO)C(=O)c2cccc(NC(=O)c3ccc(-c4nccs4)cc3)c2O[C@@H]1CN(C)Cc1ccncc1	·	–	–	·	·
CN(C)c1ccc(C(=O)OCc2cc(=O)n3ccsc3n2)cc1	–	·	–	·	·
CC(/C=N/n1c(-c2ccc(C)cc2)n[nH]c1=S)=C\c1ccco1	–	·	·	–	·
COc1ccc(S(=O)(=O)N2CCCCC2)cc1NC(=O)c1ccc(OC)c(OC)c1	–	–	–	–	–
C=CCn1c(-c2cc(OC)cc(OC)c2)n[nH]c1=S	–	–	·	22	–
O=C1C2C=C(Br)[C@H](C[C@@H]2OCCCCCCO)[C@@]12CO2	·	–	–	·	·
CCOC(=O)c1cnc2nc(C(F)(F)F)[nH]n2c1=O	–	–	·	17	–
SMILES	FadD28 FP inh	BioA inh-1	TcdB inh	Vc quorum ag-1	Vc quorum ag-2	others
Cc1cc(C)cc(NC(=O)Cn2ncn3c(cc4ccccc43)c2=O)c1	–	–	–	18	–
CNc1ccc(/C=C(\CCC(=O)O)c2nc3ccccc3s2)cc1[N+](=O)[O-]	–	·	·	–	·
CCNC(=S)N(Cc1ccc2c(c1)OCO2)C1CC(=O)N(c2ccc(F)cc2)C1=O (configuration not stated)	–	·	·	–	·
CC(=O)Nc1ccc(C=NNc2ccc([N+](=O)[O-])cc2S(=O)(=O)Nc2ccccc2C(=O)O)cc1	–	–	–	–	·
COCC(=O)N1C[C@@H](C)[C@@H](OC)CN(C)C(=O)c2cc(NC(=O)c3ccccc3)ccc2OC[C@@H]1C	·	–	–	·	·
COc1ccc(Cl)cc1NC(=O)COC(=O)c1ccc(C)o1	–	–	–	·	–	HeLa 24h tox=–
COc1ccc(C(=O)OCC(=O)c2ccc(F)cc2)cc1OC	–	–	–	–	·
O=C1N(Cc2ccccc2)Cc2ccccc2[C@@H]2OC(c3ccc(OCCCO)cc3)=N[C@]12Cc1ccccc1	·	·	–	·	·
Cc1noc(C)c1NC(=O)Nc1ccc2c(c1)C(=O)N([C@H](C)CO)C[C@H](C)[C@H](CN(C)C(=O)Nc1cccc3ccccc13)OCCCC[C@H](C)O2	·	–	·	·	·
COc1ccc(-c2nc(N)ncc2Oc2ccccc2Br)c(O)c1	–	–	·	35.7	–
O=C(Oc1ccnc2cc(Cl)ccc12)N1CCCCCC1	–	–	·	16.7	–
CNC(=O)c1cc2cc(OC)ccc2n1CCN(Cc1ccccc1)Cc1ccccc1	–	–	·	25	–
O=C(CN1C(=O)S/C(=C\c2ccc(O)c([N+](=O)[O-])c2)C1=O)Nc1ccc(N2CCOCC2)cc1	–	–	–	–	·
CC(C)NC(=O)Nc1ccc2c(c1)C(=O)N(C)[C@H]1CC[C@H](CC(=O)Nc3ccccc3)O[C@@H]1CO2	·	–	–	·	·
Cc1ccc(S(=O)(=O)N/N=C/c2ccc(C(=O)O)cc2)cc1	–	–	·	–	·
CCC(C)NS(=O)(=O)c1ccc(S(=O)(=O)Nc2cc3c(cc2C(C)=O)OCO3)cc1 (configuration not stated)	–	–	·	22	–
COC(=O)c1ccc(CSc2nnc3c(Cl)cc(Cl)cn23)o1	–	–	–	35	–
COC(=O)c1ccc(-c2nc(O)c(C)s2)cc1	–	–	–	–	·
Cc1ccc(N=C2NC(=O)/C(=C/C=C/c3ccco3)S2)cc1	–	·	–	–	·
CC(=O)Nc1ccc2nc(-c3cccnc3)[nH]c2c1	–	55.9	·	75.4	–	BioA inh-2=–;HepG2 cytotox=–;NIH3T3 tox 5=–
C[C@@H]1CCCCO[C@H](CN(C)C)[C@H](C)CN([C@H](C)CO)C(=O)c2cc(NC(=O)Nc3cccc4ccccc34)ccc2O1	·	–	–	·	·
COCC(=O)Nc1ccc2c(c1)C(=O)N(C)[C@H]1CC[C@H](CC(=O)Nc3ccccc3F)O[C@@H]1CO2	·	–	–	·	·
COc1cc(Cl)c(C)cc1NC(=O)Cn1c(NCCO)nc2ccccc21	–	–	–	–	·
O=C(C[C@H]1CC[C@@H](NC(=O)C2CCOCC2)[C@@H](CO)O1)NCc1ccncc1	·	·	–	·	·
Cc1cc(=O)n2nc(N3CCCC(C(=O)N4CCOCC4)C3)sc2n1 (configuration not stated)	–	–	·	–	·
CCN1CCN(C(=O)c2ccc(COc3ccc(Cl)cc3)o2)CC1	–	·	·	–	–
C[C@H](NC(=O)c1ccco1)C(=O)Nc1ccc(S(=O)(=O)N2CCCC2)cc1	–	–	·	–	–
Cc1ccc(C2(C)NC(=O)N(CC(=O)NCCC3=CCCCC3)C2=O)cc1 (configuration not stated)	–	–	·	228	–
